Test results published in PubChem BioAssay AID1159580 (chemical genetic matrix, 2015).
Where “and” joins values, the source holds several entries; their conditions need not be identical. Equal entries are not always repeated. The whole screen tested about 5,500 compounds, of which about 2,000 (36%) were called active. Inconclusive results (about 18%) are left out. Cut-off read from the data, not from the text of the source: active = normalized growth mostly below about 0.91 (no sharp cut-off); inconclusive = no clear call, values can overlap the other calls; inactive = mostly above about 0.92. The list shows a part of the results.

Test: chemical genetic growth profiling, strain panel (AID 1159580);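 note: tested at 20 µM; growth read once vehicle control cultures reached saturation at 30 °C; 1 = growth at the plate median or of vehicle wells; lower values mean less growth of the strain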
Conditions: S. cerevisiae deletion strains, growth OD

Measured: normalized growth

O=C(CCCN1CC=C(n2c(=O)[nH]c3ccccc32)CC1)c1ccc(F)cc1
inactive: locus YAL013W, strain DEP1, hits give low values 0.99 | locus YAL021C, strain ccr4, hits give low values 0.958 | locus YAL026C, strain drs2, hits give low values 0.992 | locus YAL030W, strain snc1, hits give low values 0.988 | locus YBL061C, strain skt5, hits give low values 0.989 | locus YBR009C, strain hhf1, hits give low values 0.979 | locus YBR021W, strain FUR4, hits give low values 0.953 | locus YBR023C, strain chs3, hits give low values 0.983 | locus YBR171W, strain sec66, hits give low values 0.963 | locus YBR229C, strain ROT2, hits give low values 0.949 | locus YBR231C, strain swc5, hits give low values 0.953 | locus YBR279W, strain paf1, hits give low values 0.972 | locus YCL011C, strain gbp2, hits give low values 0.975 | locus YCL016C, strain dcc1, hits give low values 1 | locus YCL029C, strain bik1, hits give low values 0.973 | locus YCL069W, strain vba3, hits give low values 0.992 | locus YCR088W, strain abp1, hits give low values 1 | locus YDL005C, strain med2, hits give low values 0.973 | locus YDL035C, strain GPR1, hits give low values 0.972 | locus YDL040C, strain nat1, hits give low values 0.992 | locus YDL074C, strain BRE1, hits give low values 0.984 | locus YDL101C, strain DUN1, hits give low values 0.976 | locus YDL134C, strain PPH21, hits give low values 0.983 | locus YDL185W, strain tfp1, hits give low values 0.991 | locus YDL192W, strain arf1, hits give low values 0.983 | locus YDR001C, strain nth1, hits give low values 0.974 | locus YDR069C, strain doa4, hits give low values 0.952 | locus YDR101C, strain arx1, hits give low values 0.983 | locus YDR137W, strain rgp1, hits give low values 0.993 | locus YDR150W, strain NUM1, hits give low values 0.968 | locus YDR159W, strain sac3, hits give low values 0.989 | locus YDR162C, strain NBP2, hits give low values 0.978 | locus YDR195W, strain ref2 0.936 | locus YDR297W, strain sur2, hits give low values 0.984 | locus YDR318W, strain mcm21, hits give low values 0.991 | locus YDR334W, strain swr1, hits give low values 0.976 | locus YDR335W, strain msn5, hits give low values 0.979 | locus YDR388W, hits give low values 0.986 | locus YDR392W, strain spt3, hits give low values 0.994 | locus YDR502C, strain sam2, hits give low values 0.968 | locus YEL003W, strain gim4, hits give low values 0.99 | locus YEL037C, strain rad23, hits give low values 1 | locus YEL061C, strain CIN8 (second series), hits give low values 0.981 | locus YEL061C, strain CIN8, hits give low values 0.985 | locus YER015W, strain faa2, hits give low values 0.969 | locus YER016W, strain bim1, hits give low values 1.01 | locus YER110C, hits give low values 0.957 | locus YER111C, strain swi4, hits give low values 0.975 | locus YER155C, strain BEM2 (second series), hits give low values 0.929 | locus YER155C, strain BEM2, hits give low values 0.996 | locus YER167W, strain BCK2, hits give low values 0.982 | locus YFR010W, strain ubp6, hits give low values 0.993 | locus YGL078C, strain dbp3, hits give low values 0.976 | locus YGL086W, strain mad1, hits give low values 0.976 | locus YGL167C, strain pmr1, hits give low values 0.979 | locus YGL173C, strain kem1, hits give low values 1 | locus YGL227W, strain vid30, hits give low values 0.953 | locus YGL240W, strain doc1, hits give low values 0.953 | locus YGL248W, strain PDE1, hits give low values 0.982 | locus YGL253W, strain hxk2, hits give low values 0.981 | locus YGR078C, strain PAC10, hits give low values 0.985 | locus YGR135W, strain pre9, hits give low values 0.968 | locus YGR229C, strain SMI1, hits give low values 0.992 | locus YGR252W, strain gcn5, hits give low values 0.906 | locus YHR013C, strain ard1, hits give low values 1.01 | locus YHR027C, strain rpn1, hits give low values 0.977 | locus YHR030C, strain SLT2, hits give low values 0.991 and 0.98 | locus YHR079C, strain IRE1 (second series), hits give low values 0.989 | locus YHR079C, strain IRE1, hits give low values 0.971 | locus YHR094C, strain hxt1, hits give low values 0.994 | locus YHR129C, strain ARP1, hits give low values 0.994 | locus YHR142W, strain chs7, hits give low values 0.983 | locus YHR200W, strain rpn10, hits give low values 0.99 | locus YIL066C, strain RNR3, hits give low values 0.971 | locus YIL073C, strain SPO22, hits give low values 1.02 | locus YIL125W, strain kgd1, hits give low values 0.99 | locus YIR030C, strain dcg1, hits give low values 0.972 | locus YJL092W, strain hpr5, hits give low values 0.984 | locus YJL095W, strain BCK1 (second series), hits give low values 0.996 | locus YJL095W, strain BCK1, hits give low values 1.03 and 0.998 | locus YJL115W, strain asf1, hits give low values 0.975 | locus YJL129C, strain trk1, hits give low values 0.939 | locus YJL134W, strain LCB3, hits give low values 0.979 | locus YJL154C, strain vps35, hits give low values 0.994 | locus YJL164C, strain tpk1, hits give low values 0.994 | locus YJL166W, strain qcr8, hits give low values 0.971 | locus YJL168C, strain set2, hits give low values 0.999 | locus YJL187C, strain SWE1 (second series), hits give low values 0.978 | locus YJL187C, strain SWE1, hits give low values 0.988 | locus YJR043C, strain POL32, hits give low values 0.995 | locus YJR066W, strain TOR1, hits give low values 0.93
